# Only some compounds are listed: those with a hit (about 19% of all), similar ones and a draw of the others.
# HepG2 viability: HepG2 cytotoxicity, counter-screen for TGF-b inhibitors; hit rate 0.76% among 410,000; HepG2 CAGA-GFP viability, ATP luminescence, 18 h; AID 588856; Potency, µM (top dose mostly 46.1 µM), for the others: at the top dose activity change, negative = cytotoxicity, actives largely listed as cytotoxic; further: potency means the concentration at half of the fitted maximal effect
#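 CellTiter-Glo luminescence gave cytotoxicity after 18 hours at 37 degrees C. The cells were HepG2 CAGA-GFP in 1% FBS DMEM, stimulated with 500 pg/mL TGF-beta after compound addition. %Activity was normalised to no-cell wells (complete cell-killing) and DMSO (no toxicity), and curves were fitted and classified.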
# IL1B secr inh: blocks inflammasome-driven IL-1 beta release; hit rate 4.7% among 360,000; activity change, % at 57.5 µM; THP-1 LPS/ATP IL-1B secretion, AlphaLISA, 16 h; stronger effect = lower value; AID 743279; in the data active means activity change below about -50%; inconclusive means mostly about -30% to -49%; further: on the % scale 0 is the no-effect control and ±100 the full control effect
#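 Secreted IL-1B measured by AlphaLISA bead assay after 16 h compound exposure of THP-1 cells; compounds (final up to 57.5 uM) added 1 h before LPS (250 ng/mL) and ATP (1.25 mM) stimulation; lower signal means less secretion.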
# TDP1 cell CPT: growth inhibition of DT40 Tdp1-/-;hTDP1 cells with camptothecin (screen for TDP1 inhibitors) | Potency, µM (titrated, usually from 46.2 µM), without a hit: top-dose activity change, negative = growth inhibition, hits mostly inhibitors | chicken DT40 Tdp1-/-;hTDP1 cells + 20 nM CPT, ATP luminescence, 48 h | hit rate 12% among 420,000; further: potency means the concentration at half of the fitted maximal effect; on the % scale 0 is the no-effect control and ±100 the full control effect; nearly all actives have a fitted effect of over 55% in size
#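 Chicken DT40 Tdp1-/- cells complemented with human TDP1, 400 cells/well, exposed to compounds plus 20 nM camptothecin for at least 48 h at 37 C; viability read as ATP content by CellTiter-Glo luminescence.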
# ASM inhibitor: inhibitors of human secretory acid sphingomyelinase; hit rate 0.006% among 340,000; placental ASM, HMU-PC fluorogenic substrate, 60 min; Potency, µM (highest dose often 57.5 µM), without a hit: at the top dose activity change, negative = inhibition, actives largely listed as inhibitors; further: potency means the concentration at half of the fitted maximal effect
# Target sequence (P17405 47-631 limits assumed): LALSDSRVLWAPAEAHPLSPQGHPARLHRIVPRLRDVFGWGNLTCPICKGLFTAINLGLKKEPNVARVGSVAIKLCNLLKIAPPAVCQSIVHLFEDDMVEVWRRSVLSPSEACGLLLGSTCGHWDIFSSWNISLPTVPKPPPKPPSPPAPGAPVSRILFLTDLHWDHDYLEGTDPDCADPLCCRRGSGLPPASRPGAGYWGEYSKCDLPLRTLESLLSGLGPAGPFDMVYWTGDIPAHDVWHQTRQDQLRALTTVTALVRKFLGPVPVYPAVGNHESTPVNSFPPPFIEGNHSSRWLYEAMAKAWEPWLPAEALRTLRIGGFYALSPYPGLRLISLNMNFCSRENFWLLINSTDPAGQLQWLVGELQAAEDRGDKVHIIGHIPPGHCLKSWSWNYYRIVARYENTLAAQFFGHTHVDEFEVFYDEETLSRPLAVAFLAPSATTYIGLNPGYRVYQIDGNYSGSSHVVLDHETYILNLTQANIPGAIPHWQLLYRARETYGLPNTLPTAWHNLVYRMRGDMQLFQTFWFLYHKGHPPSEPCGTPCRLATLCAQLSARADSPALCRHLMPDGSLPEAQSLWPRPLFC
#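 Human placenta-derived ASM preincubated with compound 10 min at room temperature, then reacted with 9 uM (final) fluorogenic HMU-PC substrate for 60 min at 37 C. Stop solution raises pH to 10; fluorescence read at Ex 386/Em 447 nm.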
# DT40 TDP1 no CPT: qHTS for Inhibitors of human tyrosyl-DNA phosphodiesterase 1 (TDP1): qHTS in cells in absence of CPT | DT40 Tdp1-/- hTDP1 cells, no CPT, ATP luminescence, 48 h | Potency, µM (doses to about 46.2 µM), inactives show top-dose activity change, negative = growth inhibition, hits mostly inhibitors | hit rate 15% among 420,000 | AID 686978, 2013; further: potency means the concentration at half of the fitted maximal effect; on the % scale 0 is the no-effect control and ±100 the full control effect; nearly all actives have a fitted effect of over 55% in size
#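 Camptothecin absent (DMSO only). Human TDP1-complemented DT40 knockout cells, 400 cells/well, 37 °C for minimum 48 hr; ATP measured via CellTiter-Glo, 30 min dark incubation, luminescence.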
# TGFb SMAD3 inh: TGF-b pathway inhibition. HepG2 CAGA-GFP TGF-b/SMAD3 reporter, GFP fluorescence, 18 h; TGF-beta stimulated, 500 pg/mL final. Potency, µM (titrated, usually from 46.1 µM), inactives show at the top dose activity, negative = inhibition, usual class: inhibitors. hit rate 1.2% among 410,000; further: potency means the concentration at half of the fitted maximal effect; on the % scale 0 is the no-effect control and ±100 the full control effect; nearly all actives have a fitted effect of over 65% in size
#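 Cell-based qHTS in HEPG2 carrying a CAGA-GFP Smad reporter; compounds added before 500 pg/mL final TGF-beta, 18 h incubation at 37 degrees C, GFP fluorescence quantified per cell by imaging cytometry.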
# Numbers without * were called inactive; i = inactive; ? = inconclusive; nt = no result given; ! = not confirmed by another sample; [ ] = remark or other dose. Unless noted, the call rests on the fitted dose curve; in most records, active means well fitted curve in the direction sought with a large enough effect; inconclusive means small, poorly fitted or top-dose-only effect, or another doubt; inactive means no such curve, though single readings can be large; an effect the other way counts as inactive or inconclusive.
SMILES,HepG2 viability,IL1B secr inh,TDP1 cell CPT,ASM inhibitor,DT40 TDP1 no CPT,TGFb SMAD3 inh
O=c1cc(/C=C/c2cccs2)[nH]c2ccccc12,-37%,0,2.6µM*,36%,2.1µM*,-2%
C=CCN(c1ccccc1)S(=O)(=O)c1cccc(C(=O)N2CC(C)CC(C)C2)c1 (stereo not given),-2%,i,9.2µM*,-1%,3.7µM*,-38%
CCOC(=O)c1cc(-c2ccccc2)n(CC(=O)Nc2cccc(OC)c2)c1C,-17%,-16,?,0%,5.8µM*,?
Cc1ccc(C(=O)NCC(=O)OCC(=O)Nc2ncc(C(F)(F)F)cc2Cl)cc1,12%,0,-5%,2%,22%,-3%
Cc1cc(=O)c2c(C)nn(-c3ccccc3)c2[nH]1,5.6µM*,9,12%,4%,-13%,-6%
Cc1nc(-c2ccc(S(=O)(=O)N3CCCCCC3)cc2)cs1,8%,-13,?,-2%,?,18%
Cc1ccc(C)c(N2CCN(C(=O)C3CCN(S(=O)(=O)c4ccc5[nH]c(=O)oc5c4)CC3)CC2)c1,-3%,nt,23µM*,nt,26µM*,?
CC1Cc2cc(S(=O)(=O)CCC(=O)Nc3ccc(OC(F)(F)F)cc3)ccc2N1C(=O)C1CC1 (stereo not given),-35%,nt,7.3µM*,nt,5.8µM*,?
O=C(O)c1cc(=O)c2ccccc2[nH]1,-32%,22,0.058µM*!,5%,-12%,-31%
CCOc1ccccc1C1N=C(c2ccc(OC)cc2)CC(c2ccccc2O)N1 (stereo not given),-27%,-14,21µM*,-3%,16µM*,?
COc1ccc(Oc2ncc3nc(-c4cccc(C#N)c4)c(=O)n(Cc4cccc(OC)c4)c3n2)cc1,nt,nt,2%,nt,-93%,nt
O=C(Nc1ccc(Cc2ccncc2)cc1)C1CCC(N2C(=O)C3CC=CCC3C2=O)CC1 (stereo not given),-40%,-71*,21µM*,0%,16µM*,-12%
O=c1cc(-c2ccccc2O)oc2cc(O)cc(O)c12,nt,nt,30µM*,nt,21µM*,nt
CCOC(=O)C1(CCOc2ccccc2)CCN(C(=O)CCSC)CC1,-2%,14,-25%,3%,?,-14%
NC(=O)SCC(=O)Nc1ccc(Cl)c(Cl)c1,-61%,-103*,9.2µM*,-7%,23µM*,13µM*
C=CCn1c(=O)/c(=C\c2ccsc2)s/c1=C(/C#N)C(=O)NCCN1CCOCC1,-22%,?,?,9%,?,83%
Clc1cccc(N2CCN(c3nc4ccccc4n4cnnc34)CC2)c1,6%,nt,?,nt,?,6%
O=C(C1CCOC1)N1CCOc2ccc(CN3CCC(Oc4cccnc4)CC3)cc2C1 (stereo not given),nt,nt,-13%[9.04 µM],nt,-10%,nt
COc1ccc(-n2nnnc2SCC(=O)N2CCCC2=O)cc1,2%,19,1%,-1%,16%,7%
COc1cc(/C=C/c2cc(OC(C)=O)c3ccccc3n2)c(OC(C)=O)c([N+](=O)[O-])c1,-15%,6,?,-3%,?,-1%
CC(C)[C@H](NC(=O)[C@@H]1CSC2c3ccccc3C(=O)N21)C(=O)NC1CCCC1 (stereo not given in full),7%,32,?,-1%,?,-8%
CC(C)(C)NC(=O)C(c1ccnc2ccccc12)n1c(=O)c(-c2cc3ccccc3[nH]2)nc2ccccc21 (stereo not given),nt,7,?,nt,18µM*,nt
COc1ccc(NC(=O)CSc2nc3[nH]ncc3c(=O)[nH]2)cc1OC,5%,19,-8%,2%,-3%,7%
O=[N+]([O-])c1cccc(NC(=S)N2CCCC2)c1,2%,18,-17%,-4%,20%,-21%
COc1cc(OC)c(/C=C/c2ccccn2)c(OC)c1,-12%,nt,3.2µM*,nt,2.8µM*,-11%
SMILES,HepG2 viability,IL1B secr inh,TDP1 cell CPT,ASM inhibitor,DT40 TDP1 no CPT,TGFb SMAD3 inh
CCOC(=O)Nc1ccc2c(c1)Nc1ccccc1S2,-23%,-66*,23µM*,-1%,21µM*,-24%
O=C(CN(c1ccc(F)cc1)S(=O)(=O)c1ccccc1)NC1CCCCCC1,-33%,-9,?,-2%,-20%,12%
O=C(O)c1nn(CC(=O)N2CCCCCC2)c(=O)c2ccccc12,-20%,16,6%,3%,8%,?
COc1ccc(N2CCN(CCCNC(=O)C3COc4ccc(OC)cc4C3)CC2)cc1 (stereo not given),-19%,nt,15µM*,nt,21µM*,-19%
Cc1ccccc1OCC(O)Cn1c(=N)n(CCN2CCCCC2)c2ccccc21 (stereo not given),16µM*,nt,5.8µM*,nt,4.6µM*,nt
Cc1cccc(C)c1N(CC(=O)NC1CCCCC1)C(=O)c1csnn1,-30%,33,1%,2%,-4%,0%
Cc1nc(Cl)sc1C(=O)Nc1ccccc1,5%,4,8%,4%,-25%,23%
CC(NC(=O)c1ccco1)c1nnc2n1CCN(Cc1ccc(Cl)cc1)CC2 (stereo not given),nt,nt,13%[9.04 µM],nt,2%,nt
COc1ccc(C(=O)Nc2ccc(Cl)cc2F)cc1S(=O)(=O)N1CCCC1,4%,-1,-15%,-1%,-22%,-18%
CC(C)(Oc1ccc(Cl)cc1)C(=O)Nc1nnc2n1CCS2,-3%,nt,?,nt,18µM*,11%
O=C(O)c1ccc2c(c1)CC(c1ccccc1)OC2=O (stereo not given),9%,30,7%,-1%,-9%,0%
Cn1nc(C(C)(C)C)cc1NC(=O)C1(C)CCN1C(=O)Cc1ccc(-c2ccccc2)cc1 (stereo not given),-32%,-12,15µM*,nt,18µM*,?
C#CCn1c(=NC(=O)CN2C(=O)CCC2=O)sc2cccc(C)c21,-2%,1,-18%,-2%,?,-9%
CC(C)NCC(O)COc1cccc2ccccc12 (stereo not given),3%,8,16µM*!,2%,16µM*!,-4%
CCCCCCC[n+]1ccc(/C=C/c2c[nH]c3ccccc23)c2ccccc21,13µM*,nt,1µM*,nt,1.1µM*,7.1µM*
Cc1ccccc1OCCN1C(=O)c2ccccc2C1=O,0%,27,-13%,-4%,-4%,-15%
